Results on 40 compounds are retold here after PubChem BioAssay.

As usually defined, the inhibition is how much of the control response was suppressed.

The structures appear in SMILES notation. Values without a mark were called inactive. The rule behind the calls is not given here.

The target of the experiment is Pantothenate synthetase (Mycobacterium tuberculosis (strain ATCC 25618 / H37Rv)) (UniProt P9WIL5). In words: Recombinant Mtb pantothenate synthetase (PanC) inhibitors, coupled enzyme, confirmatory (AID 375).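 Note: 0% = full reaction with vehicle and 100% = no enzyme background.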 The settings on record: coupled enzyme assay; at 10 µM, hits give high values.
Chain of Pantothenate synthetase (Mycobacterium tuberculosis (strain ATCC 25618 / H37Rv)) (P9WIL5 whole entry, looked up): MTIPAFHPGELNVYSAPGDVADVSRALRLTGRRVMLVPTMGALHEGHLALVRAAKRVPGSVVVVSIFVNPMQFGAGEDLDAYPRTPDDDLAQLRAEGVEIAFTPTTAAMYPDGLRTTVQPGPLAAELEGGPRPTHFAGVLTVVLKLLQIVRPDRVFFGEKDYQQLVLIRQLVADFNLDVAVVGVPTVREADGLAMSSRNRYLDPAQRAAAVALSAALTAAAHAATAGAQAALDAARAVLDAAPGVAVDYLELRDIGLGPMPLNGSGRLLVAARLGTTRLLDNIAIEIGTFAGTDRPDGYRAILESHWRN
For the compound `CCOC(=O)CSc1nnc(-c2ccc(Cl)cc2Cl)o1`, the inhibition was 2%.
To `CCn1c(SCC(=O)N2CCN(c3ccc(Cl)cc3)CC2)nc2ccccc2c1=O` belongs 0%; to `CCOc1ccc(S(=O)(=O)N2CCN(C(=O)c3cccn3C)CC2)cc1`, 0%; to `Cc1cc(=O)n(-c2ccc3ccccc3n2)[nH]1`, 6%.
To `CC(C)(C)C(=O)Oc1cc(N)n(S(=O)(=O)c2ccccc2)n1` belongs 0%.
To `O=C(NC1CCCCC1)c1nc2c(nnn2Cc2ccccc2Cl)c(=O)[nH]1` belongs 0%; to `CCCNC(=O)C1CCN(S(=O)(=O)c2ccc3nc4c(c(C(=O)O)c3c2)CCCCC4)CC1`, 0%.
`Cc1ccc(S(=O)(=O)N2CCOCC2)cc1C(=O)Nc1ccc(-c2cn3ccsc3n2)cc1`: the inhibition is 3%.
As for `O=C1CCCc2nc(N3CCCCC3)sc21`, the figure is 5%; as for `O=c1c2ccccc2c(/C=N/n2cnnc2)c(O)n1-c1ccccc1`, 2%.
To `CC(OC(=O)CNC(=O)C12CC3CC(CC(C3)C1)C2)C(=O)Nc1ccc(N2CCOCC2)cc1` (stereo not given) belongs 0%.
As for `CCN1C(=O)/C(=C/N2CCc3ccccc32)SC1=S`, the figure is 0%.
`Cc1ccc2oc(C(=O)Nc3c(C)n(C)n(-c4ccccc4)c3=O)c(C)c2c1`: the inhibition is 0%.
In the case of `COC(=O)C1=C(C)OC(N)=C(C#N)C1c1ccccc1` (stereo not given), the inhibition was 0%.
Take `O=C(CSc1ncnc2c1cnn2-c1ccccc1)Nc1ccccc1`: the inhibition is 5%.
To `FC(F)(F)C(F)(F)C(F)(F)c1nnc2ccc(N3CCOCC3)nn12` belongs 3%.
To `CC(=O)NC(CCS(C)(=O)=O)C(=O)Nc1cccc(C)c1C` (stereo not given) belongs 0%; to `c1ccc2c3nnc4n(c-3nc2c1)CCCS4`, 1%; to `C=CCSc1nc2sc(C)c(C)c2c(=O)[nH]1`, 10%.
As for `COc1cccc(N2CCN(CC(=O)NCc3cccs3)CC2)c1`, the figure is 3%; as for `CC(=O)Nc1ccc2c(c1)nc(CCNC(=O)c1ccccc1)n2C`, 0%.
On to `Cc1onc(-c2ccccc2)c1C(=O)NCCN1CCOCC1`, for which the inhibition is 3%.
As for `CN1CCc2nc(SCC(=O)Nc3ccc(F)cc3)c(C#N)cc2C1`, the figure is 8%; as for `COc1ccc(N2CCN(C(=O)CSc3ccccc3)CC2)cc1`, 6%; as for `O=C(NCC(c1cccnc1)N1CCN(c2ccccc2)CC1)c1ccc2c(c1)OCO2` (stereo not given), 0%.
To `CC(C)Cn1c(N)c(C(=O)COC(=O)c2ccc3c(c2)OCCO3)c(=O)n(C)c1=O` belongs 0%; to `O=C(CSc1nnc(Cc2ccccc2)n1-c1cccc(Cl)c1)N1CCOCC1`, 0%; to `O=C(c1cnc2n(c1=O)CCS2)N(C1CCCCC1)C1CCCCC1`, 0%.
As for `COc1ccc(-n2c(=O)c3c4c(sc3n3cnnc23)CC(C)CC4)cc1` (stereo not given), the figure is 1%.
Consider `COc1ccc(CN(C2CCCC2)S(=O)(=O)c2ccc(-n3cnnn3)cc2)cc1OC`, for which the inhibition is 0%.
As for `CC(=O)O[C@]1(C(C)=O)CC[C@H]2[C@@H]3C[C@H](C)C4=CC(=O)CC[C@]4(C)[C@H]3CC[C@@]21C`, the figure is 0%.
To `CCOC(=O)CNC(=O)C(Cc1ccccc1)NS(=O)(=O)c1ccc2c(c1)CCC(=O)N2` (stereo not given) belongs 0%; to `CC(C)(C)n1ncc2c(=O)n(CC(=O)c3ccccc3)cnc21`, 0%.
Turning to `COc1ccc2c(c1)OC(O)(C(F)F)CC2=O` (stereo not given), the inhibition is 0%.
To `Cc1c(C)n(C)c2ccc(C(=O)NCc3cccs3)cc12` belongs 0%; to `COc1ccc(OCCOC(=O)c2cccs2)cc1`, 0%; to `CCOc1ccc(NC(=O)c2ccncc2)cc1`, 0%.
Regarding `CCOC(=O)N1CCN(c2c(NCCN(C)Cc3ccccc3)c(=O)c2=O)CC1`, the inhibition is 0%.
As for `O=C(Nc1nccs1)c1ccc(COc2ccccc2Br)o1`, the figure is 0%.
To `Clc1cccc(-c2nn3c(Cn4cnc5ccccc54)nnc3s2)c1` belongs 0%.
